OTUD3 inh – inhibitors of human OTUD3 deubiquitinase | 0.7% of 47,000 active | AID 1645858, 2021 | purified OTUD3, Ub-rhodamine fluorescence, 2 h | inhibition, % at 25 µM | OTU domain-containing protein 3 (Homo sapiens), Q5T2D3
UCHL1 block – inhibitors of human UCHL1 deubiquitinase; Ubiquitin carboxyl-terminal hydrolase isozyme L1 (Homo sapiens), P09936; purified UCHL1, Ub-rhodamine cleavage fluorescence; inhibition, % at 20 µM; 0.2% of 47,000 active
USP7 inh – inhibitors of human USP7 deubiquitinase; Ubiquitin carboxyl-terminal hydrolase 7 (Homo sapiens), Q93009; purified USP7, Ub-rhodamine cleavage fluorescence; inhibition, % at 20 µM; 0.3% of 47,000 active; AID 1645854, 2021
USP8 block – inhibitors of human USP8 deubiquitinase; AID 1645853, 2021; Ubiquitin carboxyl-terminal hydrolase 8 (Homo sapiens), P40818; inhibition, % at 20 µM; purified USP8, Ub-rhodamine cleavage fluorescence, 30 min; 4.2% of 47,000 active
USP10 inh – inhibitors of human USP10 deubiquitinase; 1.1% of 47,000 active; inhibition, % at 20 µM; Ubiquitin carboxyl-terminal hydrolase 10 (Homo sapiens), Q14694; purified USP10, Ub-rhodamine fluorescence, 60 min
* hit, by the source's call. Sampled rows, rich in hits. Any-hit rate of the full collection: about 4.9%. Cut-off read from the data, not from the text of the source: active = inhibition above about 30%; inactive = the rest.

SMILES	OTUD3 inh	UCHL1 block	USP7 inh	USP8 block	USP10 inh
CCOc1ccc2c(c1)c(=O)c(C(=O)c1ccccc1)cn2CC(=O)Nc1ccccc1	-4.9	3.7	26.5	43.5*	28.9
Cn1c(=O)c2ccc(C3CCN(C(=O)c4ccc(F)cc4)C3)nc2n(C)c1=O (stereo unspecified)	7.3	-0.9	1.3	8.4	0.0
CC(=O)Nc1cccc(NC(=O)COc2cccc3ccc(N4CCCC4)nc23)c1	-2.9	6.2	3.1	6.1	4.8
O=C1c2cccc(O)c2C(=O)c2c(O)cccc21	-97.7	-25.5	-83.1	-171.7	-7.0
O=C(Cn1cnnn1)N1CCCCC1c1nc2ccccc2[nH]1 (stereo unspecified)	-5.5	-0.5	-1.1	0.3	0.0
Cc1ccc(C(=O)CCC(=O)OCC(=O)c2ccc3[nH]c(=O)[nH]c3c2)cc1	20.3	3.6	2.2	4.0	7.0
CC1(NC(=O)CC(c2ccncc2)c2c[nH]c3ccccc23)CCC1 (stereo unspecified)	-2.2	0.5	-19.5	-311.9	-7.9
Cc1ccc2nc(CN(C)c3ccccc3)cc(=O)n2c1	-2.3	6.4	-33.5	74.2*	-7.2
N#Cc1ccc(-c2ccc(OCC(=O)Nc3ccc4c(c3)OCO4)cc2)cc1	-2.7	0.2	0.0	43.3*	6.9
Cc1cccnc1NC(=O)C1(c2ccccc2)CCCC1	-11.2	-0.2	-0.1	-3.9	0.8
OC(c1ccc2c(c1)OCO2)c1ncc(-c2ccc(Cl)cc2)[nH]1 (stereo unspecified)	-13.9	-3.1	-2.9	5.0	-5.5
Cc1ccc(C(C(=O)NCc2ccc3c(c2)OCO3)N(C(=O)c2ccc3c(c2)OCCO3)c2cc(C)cc(C)c2)cc1 (stereo unspecified)	-7.1	1.7	5.2	7.9	-5.8
CN1CCN(C(=O)c2oc3ccccc3c2NC(=O)c2ccc(F)cc2)CC1	11.7	4.4	0.7	41.0*	-1.2
C[C@@H]1/C=C/CC/C=C/C(=O)[C@H](C)[C@@H]2CC[C@@H](C)[C@@](O)(O2)C(=O)C(=O)N2CCCC[C@H]2C(=O)O[C@H]([C@H](C)C[C@@H]2CC[C@@H](O)[C@H](O)C2)CC1	43.2*	8.8	11.0	11.5	8.3
Cc1ccc2c(c1)c(=O)c(C(=O)c1ccccc1)cn2CC(=O)Nc1ccccc1	-2.6	8.9	29.9	88.8*	27.4
COC(=O)c1cccc(NC(=O)c2ccc(OC)c(S(=O)(=O)N3CCCc4ccccc43)c2)c1	-12.0	-2.0	1.9	-18.8	-1.0
CCCCCC(=O)Nc1cc(=O)[nH]c2nc(-c3ccco3)nn12	1.7	5.0	-2.5	2.7	-2.9
CCOc1ccc(-c2ccc3nnc(SCC(=O)Nc4cccc(C(C)=O)c4)n3n2)cc1	16.7	10.4	16.5	25.6	1.5
Cc1cccc2nc(CSc3nc4ccc([N+](=O)[O-])cc4[nH]3)cn12	9.1	4.6	10.6	62.5*	60.5*
COc1ccc(Cl)cc1-n1nnc(C(=O)Nc2ccc(C)cc2C)c1C	6.6	5.6	6.3	19.0	4.1
Cn1c(=O)c2cc(C(=O)Nc3ccc(F)cc3)cnc2n(C)c1=O	8.9	2.1	2.1	5.4	4.9
Cc1sc(NC(=O)Cn2nnc3ccccc3c2=O)nc1-c1ccc2c(c1)CCN2C(=O)C(C)C	2.2	1.6	11.5	14.0	12.6
O=C(Cn1cnc2cc([N+](=O)[O-])ccc2c1=O)NCc1ccc2c(c1)OCO2	26.5	15.3	6.6	39.1*	2.5
CC(C)(C)CC(=O)N1CCc2cc(-c3csc(NC(=O)Cn4nnc5ccccc54)n3)ccc21	0.4	-11.0	-3.6	-7.3	-4.9
O=S(=O)(O)c1cc2cc3ccccc3cc2[nH]1	-5.5	0.0	-5.4	87.2*	-1.7
SMILES	OTUD3 inh	UCHL1 block	USP7 inh	USP8 block	USP10 inh
O=C(Cn1c(-c2ccccc2)ncc(C(=O)NC2CC2)c1=O)Nc1ccccc1	19.5	4.4	10.9	30.4*	25.2
COc1ccc(CCNC(=O)[C@H](C(C)C)N2C(=O)N3CCc4c([nH]c5ccccc45)[C@@]3(C)C2=O)cc1OC	-3.4	0.6	0.0	-3.2	-0.9
COc1cccc(C(=O)NCc2[nH]nc3ccccc23)c1	-7.7	1.9	1.3	84.1*	2.3
Cc1ccc(NC(=O)c2cccnc2N2CCOCC2)cc1	0.2	0.1	1.5	14.4	-0.8
O=C(c1c2c(N3CCCC3)ncnc2n2ccccc12)N1CCCC1	-25.1	-15.8	-26.8	66.7*	-4.3
O=C(Cn1cc(C(=O)c2ccccc2)c(=O)c2cc3c(cc21)OCCO3)Nc1ccc(F)cc1	-38.0	-2.0	4.7	9.0	11.5
CO[C@H]1C[C@@H]2CC[C@@H](C)[C@@](O)(O2)C(=O)C(=O)N2CCCC[C@H]2C(=O)O[C@@H]([C@H](C)C[C@@H]2CC[C@@H](O)[C@H](OC)C2)CC(=O)[C@H](C)/C=C(\C)[C@@H](O)CC(=O)[C@H](C)C[C@H](C)/C=C/C=C/C=C/1C	-3.7	9.7	15.1	17.4	5.6
Cn1c(=O)c(Cl)nc2c(OCc3ccccc3)nc(N)nc21	14.0	5.1	3.9	-1.2	0.1
O=C(CCn1c(=O)c2ccccc2n(Cc2ccccc2F)c1=O)NCc1ccco1	-3.1	7.0	-25.8	7.8	38.7*
COc1ccc(C(=O)Nc2cc(F)c3nc(N4CCOCC4)ccc3c2)c(OC)c1	-13.4	6.4	-15.6	77.7*	-10.8
Cc1ccc(Nc2nc(NCc3ccco3)c3ccccc3n2)cc1	35.4*	10.4	12.3	31.2*	9.2
c1ccc2c(c1)CCN(c1ncnc3sc4c(c13)CCCC4)C2	-9.6	2.4	-6.1	13.2	0.2
Cc1ccc(Cn2cc(-c3noc(C(=O)Nc4cc(F)ccc4F)n3)nn2)cc1	8.0	5.0	-148.4	89.9*	50.9*
Cc1cc(=O)c2c(O)oc(O)c3c(O)cc(=O)c1c32	-1.7	7.0	-85.2	30.9*	-0.1
CC1(C)C(=O)Nc2ccccc2N1C(=O)COc1ccc(-c2nnco2)cc1	1.7	0.7	4.8	6.0	0.1
Cc1ccc(C(C(=O)NCc2ccc3c(c2)OCO3)N(C(=O)c2ccc3c(c2)OCCO3)C2CCCC2)cc1 (stereo unspecified)	-34.3	0.8	9.3	47.5*	-7.2
CC(Oc1ccccc1Cl)C(=O)Nc1ccc2nsnc2c1 (stereo unspecified)	15.0	6.7	-10.2	36.2*	2.7
Cc1ccc(NC(=O)Cn2cc(C(=O)c3ccccc3)c(=O)c3cc(C)ccc32)cc1	-0.6	0.4	32.1*	83.4*	44.4*
CC1CCCCN1c1nc(F)c2c(c1F)S(=O)(=O)CCN2Cc1cccnc1 (stereo unspecified)	-4.1	0.5	-4.7	69.8*	-4.5
Cc1ccccc1C(=O)N1C[C@@H]2C[C@H](NC(=O)c3cccnc3)[C@H]1C2	-10.4	-4.0	-3.9	-9.5	-4.5
COc1ccc(-c2nc(-c3nnn(Cc4ccc(F)cc4)c3C)no2)c(OC)c1	27.1	2.9	3.9	59.6*	10.8
COc1ccc(NC(=O)C2CC(=O)N(CCc3ccccc3)C2)cc1S(=O)(=O)N1CCOCC1 (stereo unspecified)	-1.1	-0.1	-1.5	14.0	-2.9
COc1c(O)c(O)c2c(=O)cc(-c3ccc(O)cc3)oc2c1OC	46.1*	12.0	-44.7	19.7	13.8
O=C(O)CCCCCN1C(=O)CC(c2ccc(Cl)cc2)CC1=O	7.6	22.8	1.0	55.4*	11.9
Cc1ccc(OC(C)C(=O)Nc2ccc3nsnc3c2)cc1C (stereo unspecified)	1.6	3.0	-1.4	45.0*	0.2

Assay outcomes as filed in PubChem BioAssay.
